# Source: PubChem
# A selection: hits, their analogues and other compounds. The true share with any hit is near 18%.
# DT40 TDP1 CPT: qHTS for Inhibitors of human tyrosyl-DNA phosphodiesterase 1 (TDP1): qHTS in cells in presence of CPT | chicken DT40 Tdp1-/-;hTDP1 cells + 20 nM CPT, ATP luminescence, 48 h | Potency, µM (highest dose often 46.2 µM), for the others: at the top dose activity change, negative = growth inhibition, hits mostly inhibitors | 12% of 420,000 active; further: potency means the concentration at half of the fitted maximal effect; on the % scale 0 is the no-effect control and ±100 the full control effect; nearly all actives have a fitted effect of over 55% in size
#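 Chicken DT40 Tdp1-/- cells complemented with human TDP1, 400 cells/well, exposed to compounds plus 20 nM camptothecin for at least 48 h at 37 C; viability read as ATP content by CellTiter-Glo luminescence.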
# HepG2 tox: qHTS for Inhibitors of TGF-b: Cytotox Counterscreen; HepG2 CAGA-GFP viability, ATP luminescence, 18 h; Potency, µM (top dose mostly 46.1 µM), for inactives: at the top dose activity change, negative = cytotoxicity, usual class: cytotoxic; 0.76% of 410,000 active; AID 588856, 2011; further: potency means the concentration at half of the fitted maximal effect
#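 CellTiter-Glo luminescence gave cytotoxicity after 18 hours at 37 degrees C. The cells were HepG2 CAGA-GFP in 1% FBS DMEM, stimulated with 500 pg/mL TGF-beta after compound addition. %Activity was normalised to no-cell wells (complete cell-killing) and DMSO (no toxicity), and curves were fitted and classified.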
# TGFb SMAD3 inh: qHTS for Inhibitors of TGF-b | Potency, µM (titrated, usually from 46.1 µM), for the others: top-dose activity, negative = inhibition, actives largely listed as inhibitors | 1.2% of 410,000 active | AID 588855, 2011 | HepG2 CAGA-GFP TGF-b/SMAD3 reporter, GFP fluorescence, 18 h; TGF-beta stimulated, 500 pg/mL final; further: potency means the concentration at half of the fitted maximal effect; on the % scale 0 is the no-effect control and ±100 the full control effect; nearly all actives have a fitted effect of over 65% in size
#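 Read-out: total well GFP (ex488/em500-530) summed from mean per-cell fluorescence. Cells: HEPG2 CAGA-GFP, 1% FBS DMEM, 18 h at 37 degrees C with 500 pg/mL final TGF-beta. Unstimulated wells served as the full-inhibition control; stimulated DMSO wells = 0%.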
# TDP1 block: qHTS Assay for Inhibitors of Tyrosyl-DNA Phosphodiesterase (TDP1); 0.28% of 350,000 active; Potency, µM (titrated, usually from 130 µM), for the others: top-dose activity change, negative = inhibition, actives largely listed as inhibitors; Tyrosyl-DNA phosphodiesterase 1 (Homo sapiens), Q9NUW8; AID 485290, 2010; recombinant TDP1, AlphaScreen DNA substrate cleavage; further: potency means the concentration at half of the fitted maximal effect; on the % scale 0 is the no-effect control and ±100 the full control effect; nearly all actives have a fitted effect of over 40% in size
# Target sequence (Q9NUW8 whole entry, looked up): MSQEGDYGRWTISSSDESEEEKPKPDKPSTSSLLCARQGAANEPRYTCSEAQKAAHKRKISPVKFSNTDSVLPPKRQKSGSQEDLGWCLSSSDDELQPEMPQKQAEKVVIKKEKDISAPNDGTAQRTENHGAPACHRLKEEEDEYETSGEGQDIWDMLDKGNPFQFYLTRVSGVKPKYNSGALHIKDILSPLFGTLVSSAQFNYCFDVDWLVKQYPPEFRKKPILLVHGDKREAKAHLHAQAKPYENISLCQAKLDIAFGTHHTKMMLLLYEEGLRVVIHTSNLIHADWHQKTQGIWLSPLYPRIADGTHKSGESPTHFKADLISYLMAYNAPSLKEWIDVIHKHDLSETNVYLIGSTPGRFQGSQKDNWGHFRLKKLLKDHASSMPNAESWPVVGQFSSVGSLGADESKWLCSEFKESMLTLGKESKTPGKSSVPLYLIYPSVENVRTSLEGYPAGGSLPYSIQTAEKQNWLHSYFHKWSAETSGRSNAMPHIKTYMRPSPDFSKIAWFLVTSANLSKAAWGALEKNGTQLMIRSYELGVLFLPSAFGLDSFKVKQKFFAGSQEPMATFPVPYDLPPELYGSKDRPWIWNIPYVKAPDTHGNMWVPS
#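 Steps: enzyme plus compound, 15 min RT; add biotin/phosphotyrosine-FITC oligonucleotide (15 nM final), react 5 min; add donor/acceptor beads (10 ug/ml final), 10 min; read AlphaScreen. Tdp1 at 1 nM final.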
# IL-1B inflam inh: qHTS for Inhibitors of Inflammasome Signaling: IL-1-beta AlphaLISA Primary Screen. THP-1 LPS/ATP IL-1B secretion, AlphaLISA, 16 h; stronger effect = lower value. activity change, % at 57.5 µM. 4.7% of 360,000 active. AID 743279, 2014; in the data active means activity change below about -50%; inconclusive means mostly about -30% to -49%; further: on the % scale 0 is the no-effect control and ±100 the full control effect
#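 THP-1 cells pretreated 1 hr with compounds (up to 57.5 uM final), then stimulated with LPS (250 ng/mL final) plus ATP (1.25 mM final); secreted IL-1B measured by AlphaLISA after 16 hr, decreased signal indicating inhibition.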
# TDP1 cell noCPT: qHTS for Inhibitors of human tyrosyl-DNA phosphodiesterase 1 (TDP1): qHTS in cells in absence of CPT. DT40 Tdp1-/- hTDP1 cells, no CPT, ATP luminescence, 48 h. Potency, µM (titrated, usually from 46.2 µM), for inactives: top-dose activity change, negative = growth inhibition, most hits filed as inhibitors. 15% of 420,000 active; further: potency means the concentration at half of the fitted maximal effect; on the % scale 0 is the no-effect control and ±100 the full control effect; nearly all actives have a fitted effect of over 55% in size
#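 Luminescent ATP content (CellTiter-Glo) served as the growth readout. Knockout chicken DT40 cells expressing human TDP1 were exposed to compounds without camptothecin for a minimum 48 hr at 37 °C.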
# Numbers without * were called inactive; i = inactive; ? = inconclusive; · = no result given. Unless noted, the call rests on the fitted dose curve; in most records, active means well fitted curve in the direction sought with a large enough effect; inconclusive means small, poorly fitted or top-dose-only effect, or another doubt; inactive means no such curve, though single readings can be large; an effect the other way counts as inactive or inconclusive.
SMILES,DT40 TDP1 CPT,HepG2 tox,TGFb SMAD3 inh,TDP1 block,IL-1B inflam inh,TDP1 cell noCPT
COC(=O)CCCC[C@@H]1O[C@H](CCc2ccccc2)CC2=C1C(=O)OC(C)(C)O2,?,·,·,·,-6,-85%
Cc1csc(NC(=O)c2cc(-c3ccccc3)nc3ccccc23)n1,?,-8%,-5%,5%,·,15µM*
O=C1c2ccccc2C(=O)N1CCCCN(C(=O)c1ccco1)c1ccc(Cl)cc1,?,-14%,1%,6%,-13,?
O=C(NCCN1CCOCC1)c1ccc2ccccc2c1,21µM*,3%,-22%,4%,18,-14%
Cc1ccccc1NC(=O)CSc1nc(N2CCCCC2)nc(N2CCCCC2)n1,?,2%,-12%,5%,22,-15%
CCCCCCSc1ccc([C@@H]2[C@@H]3C(=O)N(CC)C(=O)[C@@H]3[C@]3(C(=O)OC)CCCCN23)cc1,18µM*,-19%,-22%,-4%,-17,21µM*
CCCCCCCN1CCC(=O)N([C@H](CO)Cc2ccccc2)CC1,21µM*,1%,?,·,-10,13µM*
CCNC(=O)Nc1ccc(OC)cc1OC,11%,-3%,-1%,3%,11,9%
CC(=O)N1CCc2cc(S(=O)(=O)CCC(=O)Nc3ccc(C)cc3Br)ccc21,?,-19%,?,5%,·,?
Cc1ccc(S(=O)(=O)CCC(=O)c2ccc(O)cc2O)cc1,1.8µM*,11µM*,11µM*,1%,-8,1.2µM*
CCc1nc(SCC(=O)Nc2ccc(NC(C)=O)cc2)n[nH]1,3%,-5%,1%,·,·,4%
CCCc1ccc2c(C(F)(F)F)cc(C(F)(F)F)cc2n1,-27%,-8%,0%,·,0,-8%
CCc1ccc2[nH]c(=O)c(CN(Cc3ccccc3OC)Cc3nnnn3Cc3ccco3)cc2c1,?,-14%,?,6%,-82*,?
CCOC(=O)[C@]12CCCC=C1N(Cc1ccc(Cl)cc1Cl)C(=O)[C@H](CC(=O)NCC13CC4CC(CC(C4)C1)C3)C2,?,·,·,·,-6,18µM*
Cc1ccc(N(CC(O)Cn2c3ccccc3c3ccccc32)S(C)(=O)=O)c(C)c1 (stereo unspecified),?,-111%,?,1%,-72*,?
CNc1ncnc(Sc2nc(N)nc3nc[nH]c23)c1[N+](=O)[O-],2.1µM*,-61%,?,·,-59*,4.6µM*
O=C(/C=C/c1cccs1)Nc1ccc(N2CCOCC2)c(S(=O)(=O)Nc2ccccc2Cl)c1,?,-22%,?,-3%,?,23µM*
CC(/C=N/NC(=O)c1cccs1)=C\c1ccccc1,-6%,-20%,-18%,5%,0,8.2µM*
COc1ccc(COC[B-](F)(F)F)cc1,3%,-17%,-2%,·,-53*,-17%
N#Cc1ccc(NC(=S)Nc2ccccc2)cc1,?,2%,-3%,4%,i,15µM*
Cc1ccc(NC(=O)c2ccc(=O)[nH]n2)cc1C,-19%,13%,11%,·,0,-6%
Cc1c(C(=O)N2CCc3ccccc3C2)sc2nc(-c3ccccc3)cn12,?,-18%,-17%,1%,-11,21µM*
